Hit rate of the full screen: of about 2,400 compounds, about 1,500 (62%) were called active. Rule as the data show it: active = inhibition above about 22%; inactive = the rest. The set was probably picked from earlier hits. These entries were drawn from the full list.
What follows are molecules tested against Melanin-concentrating hormone receptor 1 (Homo sapiens) (UniProt Q99705) (assay: MCHR1 antagonists in cells, counter-screen for GPR7 antagonist project, cell-based, fluorescence, human (AID 2148;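 also: 0% = vehicle with agonist and 100% = vehicle without agonist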)). Conditions: MCHR1-expressing cells, fluorescence antagonist assay; at 4.4 µM; stronger effect = higher value.

| Compound | inhibition |
| --- | --- |
| Cn1c(=O)c([N+](=O)[O-])c(Oc2ccccc2)c2ccccc21 | 30.5% (active) |
| COc1ccc(CS(=O)/C(Cl)=C(/Cl)C(=O)Nc2ccc(OC)nc2)cc1 (centres undefined) | 63.9% (active) |
| O=C(NCCCN1CCN(c2ccc(F)cc2)CC1)Nc1ccc([N+](=O)[O-])cc1 | 65.1% (active) |
| COc1ccc(NS(=O)(=O)c2ccc(NC(=S)NC(=O)CC(C)C)cc2)cc1 | 58.1% (active) |
| COc1ccccc1CNC(=O)COc1ccc(C)nc1[N+](=O)[O-] | -4% (inactive) |
| Cc1ccc2[nH]cc(CCNC(=O)c3ccc([N+](=O)[O-])cc3)c2c1 | 49% (active) |
| CC(NCc1ccccc1OC1CCCC1)c1ccccc1 (centres undefined) | 33% (active) |
| Cc1ccc(O)c(NC(=S)NC(=O)COc2ccc(Br)cc2)c1 | 83.8% (active) |
| O=C(Nc1nc(-c2ccc3c(c2)OCO3)cs1)c1ccncc1 | 67.8% (active) |
| COc1ccc(N=C2SC(C(=O)Nc3ccc(F)cc3)CC(=O)N2C)cc1 (centres undefined) | 3.76% (inactive) |
| O=C(CCCN1CCc2[nH]c3ccc(F)cc3c2C1)c1ccc(F)cc1 | 44.6% (active) |
| Clc1ccc(C2CC(c3cccs3)n3ncnc3N2)cc1Cl (centres undefined) | 15.5% (inactive) |
| CS(=O)(=O)Nc1cccc(C2=NN(S(=O)(=O)c3ccccc3)C(c3cccs3)C2)c1 (centres undefined) | 25.9% (active) |
| CCc1ccc2nc(N(CCCN(C)C)C(=O)c3ccc4c(c3)OCCO4)sc2c1 | 31.3% (active) |
| c1ccc(C2CNCc3c2ccc2ccccc32)cc1 (centres undefined) | 73.3% (active) |
| Cc1cccc(NC(=O)c2cccc(C(=O)Nc3cccc(C)c3C)n2)c1C | 25.4% (active) |
| CCN1CCN(c2ccc([N+](=O)[O-])cc2C(=O)c2ccc(Cl)cc2)CC1 | 41.1% (active) |
| CCSc1nsc(NC(=O)Nc2cccc(C(C)=O)c2)n1 | 62% (active) |
| N=c1n(CCc2ccccc2)c2ccccc2n1Cc1ccccc1F | 53.5% (active) |
| CCOc1ncccc1C(=O)NCCc1ccc(OC)cc1 | 13.4% (inactive) |

| Compound | inhibition |
| --- | --- |
| COc1ccc(NC(=O)C2CCC(CNS(=O)(=O)c3csc(C(N)=O)c3)CC2)cc1OC (centres undefined) | 7.62% (inactive) |
| C=CCC1(CC=C)CCCN1C(=O)c1cc(COc2ccc(-n3cncn3)cc2)on1 | 55.2% (active) |
| CS(=O)(=O)N(CC(O)Cn1c2ccccc2c2ccccc21)c1cccc2ccccc12 (centres undefined) | 41.7% (active) |
| O=C(Nc1ccc2ccccc2c1)Nc1ccc2snnc2c1 | 61.5% (active) |
| COc1ccccc1Oc1ccc(S(=O)(=O)Nc2cccnc2)cc1 | 39.9% (active) |
| CCN(CC)CCOCCOc1ccc(Cl)c2ccccc12 | 19.4% (inactive) |
| O=C(CN1C(=O)/C(=C/c2ccccc2F)Sc2ccccc21)NCc1cccnc1 | 63% (active) |
| COc1ccc([N+](=O)[O-])cc1N(CC(O)CN(CC(C)C)CC(C)C)S(=O)(=O)c1ccc(C)cc1 (centres undefined) | 66% (active) |
| Cc1ccccc1Nc1nnc(SCC(=O)c2cc3ccccc3o2)s1 | 10.6% (inactive) |
| CCc1ccc(OCC2c3cc(OC)c(OC)cc3CCN2C(C)=O)cc1 (centres undefined) | 29.6% (active) |
| Cc1cccc(CS(=O)(=O)c2ncc(Cl)c(C(=O)Nc3ccc(F)cc3)n2)c1 | 92.1% (active) |
| CN(C)CCCN(C(=O)c1ccc(S(=O)(=O)N2CCCc3ccccc32)cc1)c1nc2ccc(F)cc2s1 | 72.1% (active) |
| Cc1ccc(NC(=S)N(CCCN2CCC(C)CC2)Cc2ccco2)cc1 | -1.82% (inactive) |
| O=[N+]([O-])c1ccc(N(CCO)Cc2ccccc2)c([N+](=O)[O-])c1 | 15.3% (inactive) |
| CC(C)OCCCNc1ncnc2c1[nH]c1ccc(F)cc12 | 70.9% (active) |
| CCc1c(C)nc2c(-c3ccccc3)c(C)nn2c1Nc1ccc(NC(C)=O)cc1 | 24.5% (active) |
| O=C(CCc1ccccc1)Nc1ccc(NC(=O)C2CC2)nc1 | 4.99% (inactive) |
| CCN1/C(=C\c2ccc3ccccc3[n+]2CC)Sc2cc(C)ccc21 | 42.9% (active) |
| O=C(NCCNc1ccc([N+](=O)[O-])cc1Cl)c1ccccc1F | 35.2% (active) |
| CC(=O)Nc1ccc(S(=O)(=O)N(C)CC(=O)NCCC2=CCCCC2)cc1 | -1.52% (inactive) |

| Compound | inhibition |
| --- | --- |
| O=C(NCCCN1CCOCC1)c1ccc2c(c1)N(Cc1cccc(F)c1)C(=O)c1ccccc1S2 | 25.3% (active) |
| CN(c1ccccc1)S(=O)(=O)c1ccc(C(=O)NCCc2ccccc2)cc1 | 11.5% (inactive) |
| N#CC1=C(SCc2ccc(C#N)cc2)N=C(N)C(c2nc(-c3ccccc3)cs2)C12CCCCC2 (centres undefined) | 24.5% (active) |
| CC1CN(C(=O)CCC(=O)NCCCN2CCC(Cc3ccccc3)CC2)c2cc(Cl)ccc2O1 (centres undefined) | 49.6% (active) |
| Cc1cccc(-c2nc3ccc(C(=O)NCCN4CCN(C)CC4)cc3nc2-c2cccc(C)c2)c1 | 34.7% (active) |
| CCOc1ccc(C(=O)NC(=S)Nc2ccc(N3CCOCC3)c(Cl)c2)cc1[N+](=O)[O-] | 24.7% (active) |
| O=C(CSCc1ccc([N+](=O)[O-])cc1)NCCSCc1ccccc1 | 28.9% (active) |
| Cc1ccc2nc(C)c3c(c2c1)N(c1ccccc1)CC3 | 22.2% (active) |
| CC(C)(C)NCc1cc(Br)ccc1OC1CCCC1 | 11.2% (inactive) |
| O=C(CC(=O)Nc1ccc(Cl)c(Cl)c1)N/N=C/c1ccc(O)cc1 | 12.4% (inactive) |
| C=CCSc1nsc(NC(=O)Nc2cccc(C(C)=O)c2)n1 | 68.9% (active) |
| CCc1ccc(NC(=O)c2ccc(Cn3cc([N+](=O)[O-])cn3)cc2)cc1 | 35.1% (active) |
| O=C(COc1ccccc1)NCc1ccc2c(c1)OCO2 | 1.89% (inactive) |
| CCCCCCCCCCOC(=O)Cn1c(COc2cccc(OC)c2)[n+](C)c2ccccc21 | 81.7% (active) |
| CC(C)(C)CC(C)(C)NCC(O)COCCOc1ccc(Br)cc1 (centres undefined) | 47.4% (active) |
| Cc1ccccc1NC(=S)NC(=O)Cc1ccc(Cl)cc1 | 65.3% (active) |
| Cc1cc(Cl)ccc1OCCCC(=O)Nc1cccc(-n2cnnn2)c1 | 45.7% (active) |
| COc1cc(OC)cc(C(=O)N[C@H](C(=O)OCC(=O)NC(C)c2ccccc2)C(C)C)c1 (some centres undefined) | 65% (active) |
| Cc1ccc(CNC(=O)C2CCN(S(=O)(=O)c3ccc4nc5c(c(C(=O)O)c4c3)CC(C)CC5)CC2)cc1 (centres undefined) | 10.8% (inactive) |
